Here are results for 69 sequences from PubChem BioAssay AID1508600 (Functional Genomics Laboratory (NCATS/FGL), 2020).

Hit rate of the full screen: of about 53,000 sequences, about 3,700 (7%) were called active.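 How the source made its calls: active means gene knockdowns whose robust z-score for IL-1 alpha signal is at least 2 or at most -2, so actives lie on both sides; inactive means the rest.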 The full list was thinned out, with actives kept by preference.

The nature of this test: Components of the Cytosolic LPS Sensing Pathway: Gene Identification via Genome-wide siRNA Screen. To be noted: RAW264.7 macrophages, IL-1a HTRF, actives lie on both sides, screened at 100 nM (by protocol), cells primed 5 h with Pam3CSK4 first. The text has this:
Non-canonical inflammasome activation by cytosolic LPS is a critical component of the host response to Gram-negative bacterial infection, however we lack a comprehensive understanding of the cellular processes that control this pathway. Here we describe a genome-wide siRNA screen to identify genes regulating the mouse macrophage IL-1 alpha response to cytosolic LPS.
RAW264.7 cells were maintained in complete DMEM media, comprising DMEM with 4.5 g/L glucose, 10% FBS (Gemini Bio-Products, West Sacramento, CA), 2 mM Glutamine (Lonza) and 20 mM HEPES (Lonza), hereafter complete DMEM.
The RNAi screen was conducted in 384-well format using the Ambion Silencer Mouse Genome siRNA Library (#4391425), which consists of three unique, nonoverlapping, nonpooled siRNAs for each of 17,000 gene targets. siRNA reagents ([…]) were stamped into 384-well white flat-bottom microplates (Corning, 3570) using a Velocity11 VPrep liquid handling system (Agilent) integrated into a BioCel robotic platform (Agilent) in columns 1-22, leaving columns 23-24 empty for negative (Ambion, Negative control #1) and positive (mouse Casp4) controls, respectively. The median value of each plate's negative control column was used to normalize sample wells, and the positive control was used to assess transfection efficiency and assay performance.
Lipofectamine RNAiMAX Transfection Reagent ([…]; Invitrogen) was added in […] serum-free, antibiotic-free media to plate wells using a Thermo Scientific Matrix WellMate and Microplate Stacker. Plates were incubated for 45 min at room temperature to allow for the sufficient formation of siRNA-lipid complexes. Cells were seeded at a density of 1x10^4 cells per well in 20 microL media containing 20% (vol/vol) FBS without antibiotics. The final concentration of siRNA in each well was 100 nM. Cells were cultured for 48h at 37 degrees C in 5% CO2 before addition of […] of TLR ligand Pam3CSK4 for 5 hours. The medium was then removed, replaced with […] growth media and cell were transfected with […] of LipidA and TransIT-TKO (Mirus) for 24 hour. At the end of the LipidA treatment, […] of supernatant was transferred to a 384 Greiner Bio-one non-binding low volume plate and […] of IL-1a HTRF reagent (Cisbio, 62MIL1APEH) was added and incubated at room temperature overnight. The plates were read on an EnVision plate reader (PerkinElmer). Cell viability was measured by adding 20ul Cell Titer Glo to the original plate and running a luminescence read on the EnVision. The quantified IL-1a signal for each siRNA gene-targeted well was divided by the median of the negative control wells and multiplied by 100 to achieve a negative control normalized value for each well/siRNA. This normalized value was then used to generate a robust z-score by first taking the log of each value and then by subtracting the median and dividing by the […].
(In general: Time-resolved FRET reads energy transfer from a long-lived donor to a nearby acceptor.)
With “CGUGGAAGACAUACAACCCTT against Tmem181a”, the z-score was 3.03 (active).
Under “GCCGCUGCACUACAAUUUGTT against Trhde” stands 0.717 (inactive).
Under GCAACAAAAGGCCUAAUCATT against 4930550C14Rik stands -1.74 (inactive); under CGGAAGGAAGUGCCUAAACTT against Rcc2, 0.668 (inactive); under CCCAAUACAUGAGCUUCUGTT against Ch25h, -0.209 (inactive).
Under GGCAGGUUUAACUUUAAUGTT against Cacna1e stands 3.59 (active).
In the case of CCCUGGUGACUACGAGAAUTT against Chrna4, the z-score is -0.462 (inactive).
Under GGAUGGUUUUCAUUUGCUUTT against Cd300ld stands -0.606 (inactive); under CCCUAGCGGAAAUUGUCAATT against Nono, 0.328 (inactive); under GGAAUGGGCAGUAUGAGUUTT against Ocrl, -1.73 (inactive).
For GCACUCAAGGUUUUACUGUTT against Satb1 the value was -0.356 (inactive); for CCCUAACAUACUGGAGCUATT against Erfe, 3.56 (active); for GCUGGUGUCGGCAAAUCCUTT against Wnk1, -0.62 (inactive).
For GCAGAGUCACCUUACUAACTT against Fam122b the value was -0.0407 (inactive); for GGGUGUUUGGUUGUGAUCUTT against Arhgap33, -2.07 (active).
On to GGUGUUCUGUAUCUUGUUCTT against Ndn, for which the z-score is 0.572 (inactive).
Under CGUGUGAAGAAAAUUGAUGTT against Mmp27 stands 0.568 (inactive).
Under CGAAAUUGCUGACUCAGAATT against Arl6ip6 stands 0.549 (inactive); under CGUGGUGAACGAGAUUGAUTT against Kcnab1, 1.21 (inactive).
Under GGGUGUUGUGUCCUCUCAATT against Gckr stands 0.0744 (inactive).
As to CCCUAGACUUGAGAGUUUUTT against Eif2s1, the z-score was 1.29 (inactive).
Under GGCCAAAGUACUUUGUUCCTT against Pdpr stands 3.63 (active).
Under GGAGCUUCGGGAGAUGAUUTT against Fdxr stands 0.357 (inactive); under GCGAACCCUAAGUAAGAAGTT against U2surp, -0.989 (inactive).
Under GGAUGGCAUGUCCUUCCAATT against Elf3 stands 2.85 (active).
GCGAAGACGGAAGCAUAUUTT against Emc8: the z-score was 0.12 (inactive).
For GGCUUUUCGUUGUAAAUCATT against 9930111J21Rik2 the value was 0.735 (inactive).
For GGAACUUGGGCAUUCCAGATT against Adck2 the value was -0.676 (inactive); for GCAAUGUGAGAAUUUUAACTT against Psg26, 2.03 (active); for GGAAGAAAUGGACCAGCUGTT against Hgh1, -0.416 (inactive).
Under GGACAAGCUGAGGUGAAAATT against Maats1 stands -1.08 (inactive); under CGGCAUUUGCUAAUGGUCGTT against Actl6a, -2.79 (active); under GGAUGUGACGCACACAUGUTT against Cdip1, 1.11 (inactive).
In the case of CCCACAUCCCUAAGUUGUGTT against Kash5, the z-score is 1.55 (inactive).
On to GCAUUUUCUAGAUGGAAGCTT against Hao1, for which the z-score was 0.748 (inactive).
In the case of GGAAGCAAUGAUCAAUUAUTT against Ppp2r3c, the z-score is 0.752 (inactive).
For GGAGCAUUCUCCAUCUAGCTT against Dennd2d, the z-score is -1.41 (inactive).
Under GCUUCCUACGGUGUGUCAATT against Hnrnpu stands -2.43 (active); under CCACUAUGCUUCUUGGAAUTT against Serpini2, -0.73 (inactive).
For GUAACUCGCUUCUUGGUGGTT against Slc22a15 the value was 0.464 (inactive); for GGGAAGCCUUUCUUGUCAGTT against Vmn1r40, -0.847 (inactive).
As to GGCCUUUAUUCUAUGCAGUTT against Htr3a, the z-score was 1.59 (inactive).
For GGUCUUUCCGGCAGUUCUUTT against Rxrg the value was -2.27 (active).
For GCAAUUCCACGUAUGGAUUTT against Olfr652 the value was 0.336 (inactive).
Under GGUGAUACCAUCACUUUGATT against Mark2 stands 0.173 (inactive); under GGUCAAAUCACUGAGUUUUTT against 9530080O11Rik, 1.74 (inactive); under GGUUCAACACGAUGUUCGATT against Nr1i2, 0.162 (inactive).
As to GGUAAUAGGAGAUACUGUGTT against Gzme, the z-score is 0.624 (inactive).
Under GGAAGGCCCUAGAAAGGACTT against Gm5094 stands 0.209 (inactive).
For GGAUCUGGUUGGCAAGCAUTT against Krt33a the value was 2.87 (active); for CACGGUACAGUACGAUUGATT against Rcan2, 0.143 (inactive); for CCACUCAAGAUCGAUACCUTT against Fgd1, 0.167 (inactive).
For GGAAAGCUUCAAAAUGGUGTT against Foxj2 the value was -1.26 (inactive); for GGAGAGUGACAUCAUCGUATT against Obsl1, -0.0139 (inactive).
On to GCAUCAUCGUGGGAAACCUTT against Olfr1284, for which the z-score was 0.331 (inactive).
For GCAAUGAGUGCUAGUUUUUTT against Cdc42 the value was 2.6 (active); for GGAAAUUACUUUGAUACUCTT against Rfx3, 1.5 (inactive).
Regarding GGACAAUCUGAUUCAAGUATT against Ms4a2, the z-score was 0.104 (inactive).
With CCUUAGGACAAGUAUUCUGTT against Cbx6, the z-score is 0.47 (inactive).
For GGUCUACGUUAUUAUUACCTT against Etv2 the value was -0.537 (inactive); for GGAUUUAGCCAAUCAAUCUTT against Cdc14b, -0.872 (inactive); for GGAAUUAAGUCAUCAGGAATT against Slc6a5, -0.763 (inactive).
Under GGCUGGAUACUCAGUGCUATT against Abhd16b stands 6.41 (active); under GCAUGCAAAUCUCCUCUAATT against Sema3b, -0.116 (inactive).
Under GGAACAUGACAUUUUUGUCTT against Smdt1 stands -0.561 (inactive); under GGAAGAAGAGGAUGAGAUUTT against Clcn6, -1.73 (inactive); under GGGUUAGCCAGAGCUCUAATT against N4bp2l1, 3.03 (active).
For the sequence GCACGAUGUACCUGAAUCUTT against Ifitm5, the z-score is 0.387 (inactive).
Under GCUGCCGUUUAAAUAUAUGTT against D10Wsu102e stands 0.31 (inactive).
